# Measured values taken from PubChem BioAssay AID540276 (National Center for Advancing Translational Sciences (NCATS), 2011).
# Values joined by “and” are separate entries in the source; they are usually repeats but may differ in a detail not shown here. Equal values may be shown once. The campaign covered roughly 300,000 compounds. About 5,400 (1.8%) were called active. Entries that show only a call come without a potency. Roughly 28% stayed inconclusive and do not appear here. Calls follow the shape of the full dose curve; tested in HEK293 cells. Only a selection was taken, and actives are over-represented in it overall. Some structures have more than one record in an assay (separate samples or runs), and their calls can disagree.
# Assay: qHTS for inhibitors of binding or entry into cells for Marburg Virus
# Conditions: Marburg virus pseudotyped entry inhibition, cell reporter; series mostly up to 37.8 µM
# Potency is read from the fitted curve at half-maximal effect.
row,Structure (SMILES),Potency
1,COC(=O)CC(CC(=O)OC)n1cccc1,inactive
2,O=C(CSc1nc(C2CC2)nc2ccccc12)Nc1cccc(O)c1,inactive
3,COc1ccc(CNC(=O)C(C)NCc2ccccc2Cl)cc1 (configuration not stated),inactive
4,CCNC(=O)N1c2ccccc2Sc2ccccc21,inactive
5,Cc1cccc(-n2c(N)cc(=O)nc2SC(C)C(=O)NC2CCCCC2)c1 (configuration not stated),inactive
6,CC1CCN(C(=O)c2ccc3c(=O)n4c(nc3c2)CCCCC4)CC1,inactive
7,CC(=O)c1c(C)[nH]c(C(=O)OCC(=O)Nc2cc(S(=O)(=O)N3CCCCC3)ccc2C)c1C,9.2 µM (active)
8,Cc1cccc(N2C(=O)C[C@@H](N3CCN(Cc4ccc(Cl)cc4)CC3)C2=O)c1,inactive
9,CCN(Cc1ccccc1)C(=O)Cc1ccc(OC)c(S(=O)(=O)N2CCOCC2)c1,inactive
10,O=C(NCC(=O)N1CCN(c2ncc(C(F)(F)F)cc2Cl)CC1)c1ccc(Br)o1,inactive
11,CCc1ccccc1NC(=O)NCCN1CCCCC1,inactive
12,Cc1nn(-c2ccccc2)c2c1[C@@H](c1ccc(F)cc1F)C(C#N)=C(N)O2,inactive
13,Cc1cccc(CN2CCC(n3nccc3NC(=O)c3ccccc3C)CC2)n1,inactive
14,CC(=O)OC1CCC2C3CCC4=C(CC(F)C(=O)C4)C3CCC12C (configuration not stated),inactive
15,O=C(Nc1c[nH]c(=O)[nH]c1=O)OCc1ccccc1,inactive
16,Cc1ccc(S(=O)(=O)N2CCC(C(=O)N3CCCCCCC3)CC2)cc1,inactive
17,Cc1ccc(CNC(=O)c2c(-c3ccccc3)noc2C)cc1,inactive
18,CCOc1cccc(NC(=O)Cn2nc(-c3ccc4c(c3)OCCO4)ccc2=O)c1,inactive
19,Cc1cc(N2CCN(c3ccccc3)CC2)nc(N2CCOCC2)n1,inactive
20,CCN(CC(=O)Nc1c(F)cccc1F)C(=O)Cc1cccs1,inactive
21,CC(C)(C)CC(C)(C)NCC(O)COCCOc1ccc(Br)cc1 (configuration not stated),4.61 µM (active)
22,Oc1ccc2ccccc2c1C=Nc1ccccc1,inactive
23,CC(C)C(=O)OCC(=O)Nc1ccc2c(c1)CCC2,inactive
24,CCN(CCCNC(=O)CSc1cc(=O)n(C)c2cc(Cl)ccc12)Cc1ccccc1,11.2 µM (active)
25,COc1ccc2oc(N)nc2c1,inactive
26,COc1ccc(C(=O)OCC(=O)N2CC(=O)Nc3ccccc32)cc1Br,inactive

row,Structure (SMILES),Potency
1,COc1ccc(/C=C/C(=O)Nc2cccnc2)cc1OC,inactive
2,CCOc1ccc(-c2noc(CCC(=O)NC3CCCC3)n2)cc1OC,inactive
3,Cn1c(=O)c2c(O)c(C=NCC3CCCCC3)c(=O)n(C)c2n(C)c1=O,inactive
4,CCOC(=O)CCP(=O)(O)C(O)(c1ccccc1)c1ccccc1,inactive
5,CC(C)(C)c1ccc(C(=O)N2CCN(CCNC(=O)C(=O)Nc3ccc(F)cc3)CC2)cc1,inactive
6,Cc1cc(N/N=C\c2ccc(Br)cc2)nc(-n2nc(C)cc2C)n1,2.24 µM (active)
7,Cn1c2ccccc2c2c(C(=O)N3CCN(c4ccc(F)cc4)CC3)cn(C3CCCC3)c(=O)c21,inactive and 17.8 µM (active)
8,N#Cc1ccc(C(c2nnnn2CCc2ccccc2)N2CCCCCC2)cc1 (configuration not stated),20.6 µM (active)
9,NN=C(NN=Cc1ccccc1)c1ccccc1,inactive
10,COc1cc(CC(=O)Nc2nc(-c3ccc(F)c(F)c3)cs2)cc(OC)c1OC,7.94 µM (active)
11,CC(=O)OC[C@H]1O[C@H](C/C=N/OC[C@@H](O)COCc2ccco2)C=C[C@@H]1OC(C)=O,inactive
12,COc1cc(-c2cc(C(=O)OCC(=O)Nc3ccc4c(c3)OCO4)c3ccccc3n2)cc(OC)c1OC,inactive
13,COc1ccccc1CNC(=O)CSc1nc(=O)n(Cc2ccncc2)c2c1CCC2,inactive
14,CCOC(=O)CCC(NC(=O)c1ccc(CNc2nc3cc(C(F)(F)F)ccc3nc2C(=O)OCC)cc1)C(=O)OCC (configuration not stated),inactive
15,OCC1(CCc2ccccc2)CCN(Cc2ccc3nsnc3c2)CC1,inactive
16,COc1cccc(NC(=O)C[C@H]2SC(=Nc3ccccc3)NC2=O)c1,inactive
17,COc1ccccc1C(=O)OCC(=O)Nc1cccc(S(=O)(=O)NC2=NCCCCC2)c1,inactive
18,Cc1ccc(C(c2nnnn2C(C)(C)C)N2CCc3ccccc3C2)cc1 (configuration not stated),inactive
19,CCc1c(Nc2ccccc2Cl)nc(N)[nH]c1=O,inactive
20,COc1cccc(CNCCc2c[nH]c3ccccc23)c1OCc1ccccc1F,7.3 µM (active)
21,O=C(Nc1cccc(Cl)c1N1CCOCC1)c1cccnc1,inactive
22,O=C(CCc1ccc(S(=O)(=O)N2CCOCC2)cc1)Nc1ccc2ccccc2c1,inactive
23,S=C(c1ccccc1)N1CCCC1,inactive
24,Cc1noc(/C=C/N(C)C)c1S(=O)(=O)N1CCCC(C(=O)Nc2cccc(F)c2)C1 (configuration not stated),inactive
25,CC(=O)c1c(O)c(C)c(O)c(Cc2c(O)c3c(c(C(=O)/C=C/c4ccccc4)c2O)OC(C)(C)C=C3)c1O,inactive and 3.16 µM (active)
26,CC(C)=CCCC(C)=CCN1C(=O)[C@]2(OCCC=C[C@H]2C)c2ccccc21,inactive
